Here are results for 27 compounds from PubChem BioAssay AID588591 (National Center for Advancing Translational Sciences (NCATS), 2011).

About 4,700 (1.2%) of roughly 390,000 compounds were called active. Inconclusive results (about 4%) are left out. What follows is part of a selection rich in actives, with near analogues and random picks from the rest. A number with no mark means an inactive call. The call rests on the fitted dose curve; in most records, active means well fitted inhibition curve with a large enough effect; inconclusive means small, poorly fitted or top-dose-only effect, or another doubt; inactive means no such curve, though single readings can be large or run the other way.
On the % scale 0 is the no-effect control and ±100 the full control effect; potency means the concentration at half of the fitted maximal effect.

Sequence of DNA polymerase eta (Homo sapiens) (Q9Y253 whole entry, looked up): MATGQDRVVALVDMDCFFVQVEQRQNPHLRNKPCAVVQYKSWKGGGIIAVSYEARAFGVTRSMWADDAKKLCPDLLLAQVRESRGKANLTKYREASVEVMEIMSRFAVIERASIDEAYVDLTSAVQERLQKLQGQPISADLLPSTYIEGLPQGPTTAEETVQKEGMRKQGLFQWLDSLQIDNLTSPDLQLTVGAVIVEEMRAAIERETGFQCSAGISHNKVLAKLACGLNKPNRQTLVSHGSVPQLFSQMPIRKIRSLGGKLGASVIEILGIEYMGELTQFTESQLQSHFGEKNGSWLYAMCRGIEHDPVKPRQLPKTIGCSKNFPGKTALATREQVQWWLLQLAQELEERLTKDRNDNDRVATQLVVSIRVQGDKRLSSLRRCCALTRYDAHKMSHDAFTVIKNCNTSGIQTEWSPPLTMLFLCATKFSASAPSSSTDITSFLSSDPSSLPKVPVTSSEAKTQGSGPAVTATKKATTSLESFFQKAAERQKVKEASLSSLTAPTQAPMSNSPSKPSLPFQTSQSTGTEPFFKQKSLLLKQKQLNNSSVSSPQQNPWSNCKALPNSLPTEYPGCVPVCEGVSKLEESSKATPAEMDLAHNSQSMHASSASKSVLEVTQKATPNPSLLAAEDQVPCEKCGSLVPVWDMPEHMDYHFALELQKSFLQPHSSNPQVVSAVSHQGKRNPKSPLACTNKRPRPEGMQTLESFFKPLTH

The target of the assay is DNA polymerase eta (Homo sapiens) (UniProt Q9Y253). Nature of the assay: qHTS for Inhibitors of Polymerase Eta. The conditions noted are these: recombinant Pol eta, fluorescent DNA replication assay; series mostly up to 114 µM; activity change, negative = inhibition: at the top concentration. The procedure, abridged:
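Fluorescent replication assay: 50 nM final substrate added after a 15 min room-temperature compound preincubation with 10 nM enzyme. Signal taken at 0 min and again at 10 min.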
(In qHTS, concentration-response curves come from the screen itself.)
With `Cn1c(=O)sc2cc(NS(=O)(=O)c3ccc(C(C)(C)C)cc3)ccc21`, the “activity change, negative = inhibition” value is -13.2%. The same measure, in the same setting: the value for `CCCc1cc(=O)[nH]c(SCC(=O)Nc2ccc(C(=O)Nc3ccccc3OC)cc2)n1` was -11.5%; that for `O=C(CN1CCN(c2ncc(C(F)(F)F)cc2Cl)CC1)Nc1ccc2c(c1)OCO2` was -22.3%. On the same count and under the same terms, the value for `COc1ccc(-c2c(C)c3ccc(O)c(CN4CCN(C)CC4)c3oc2=O)cc1OC` was -6.8%. With `Cc1ccc(-n2c(=O)c3cccnc3n2CC(=O)NCc2ccc(F)cc2)cc1C`, the “activity change, negative = inhibition” value is -22.2%. Still for that read-out and setting: with `O=C(O)c1c(CNCc2cccc(F)c2)c2ccccc2n1Cc1ccccc1` the figure was -0.34%. As to `O=C(c1ccc(O)cc1)c1ccc(C(=O)O)c(C(=O)O)c1`, the Potency was 39.8 µM (active).

On to `C=CC1=C(C(=O)O)N2C(=O)[C@@H](NC(=O)/C(=N\OCC(=O)O)c3csc(N)n3)[C@H]2SC1`, for which the Potency was 7.08 µM (active).

Turning to `CN(C)C(CNC(=O)CCCOc1ccccc1)c1ccco1` (configuration not stated), the “activity change, negative = inhibition” value is 1.86%.

On to `O=C(CC1CCCCC1)NCc1ccco1`, for which the “activity change, negative = inhibition” value is -2.88%.

For `Cc1ccc(C(=O)O)cc1-c1ccc(/C=C2\SC(=O)N(CC(=O)Nc3ccc4c(c3)OCO4)C2=O)o1`, the Potency is 4.47 µM (active). As for `Cc1cc(NC(=O)CSc2ncc(C(=O)Nc3ccc(Cl)cc3)c(=O)n2C)no1`, the “activity change, negative = inhibition” value was -17%.

For the compound `Cc1c(Cl)cnc(NC(=O)COC(=O)C2CCCC2)c1Cl`, the Potency is 35.5 µM (active).

With `COc1ccc(N2CCN(c3nc(-c4ccccc4F)nc4ccccc34)CC2)cc1`, the “activity change, negative = inhibition” value was -28%. Consider `COc1ccc(CC(=O)Nc2sc(Cc3ccccc3)c(C)c2C(N)=O)cc1`, for which the “activity change, negative = inhibition” value is -6.32%.

For `COc1ccc(CCC(=O)NCc2ccc3c(c2)CCN3C(=O)c2ccc(F)cc2)cc1`, the “activity change, negative = inhibition” value was -11.5%. On the same count and under the same terms, with `Cc1c(OC(C)C(=O)N[C@@H](Cc2ccccc2)C(=O)O)ccc2c3c(c(=O)oc12)CCCC3` (some centres not stated) the figure was -15.3%; with `O=C(CCS(=O)(=O)c1ccc2c(c1)NC(=O)CO2)Nc1cccc(C(F)(F)F)c1`, -17.6%. Regarding `COc1ccc(CN2C(=O)C(NC(=O)c3cccc(C)c3)(C(F)(F)F)N=C2c2ccccc2)cc1` (configuration not stated), the “activity change, negative = inhibition” value is -19.9%. In the case of `O=c1cc(-c2ccccc2)[nH]c2nc(Cl)ccc12`, the “activity change, negative = inhibition” value was -5.32% [at 57.1 µM]. Turning to `Cc1oc2ccc(O)c(CN3CCOCC3)c2c1C(=O)Nc1cccc(Cl)c1C`, the “activity change, negative = inhibition” value was -14.5%. Take `CCOC(=O)c1cc2c(=O)n3ccccc3nc2n(CCCOC)c1=NC(=O)C(C)(C)Oc1ccc(Cl)cc1`: the “activity change, negative = inhibition” value is -19.7%. Take `CCOC(=O)c1ccc(-c2ccc(/C=C(\C#N)C(=O)Nc3ccc(C)cc3)o2)cc1`: the “activity change, negative = inhibition” value was -6.58%. Take `CCOc1ccccc1NC(=O)CCn1cnnn1`: the “activity change, negative = inhibition” value was -19.3%.

As to `O=C(COc1ccccc1F)OCc1cc(=O)n2nc(C3CCCCC3)sc2n1`, the “activity change, negative = inhibition” value is -18%. Regarding `CCOc1ccccc1NC(=O)COc1ccc(S(=O)(=O)N2CCCC2)cc1`, the “activity change, negative = inhibition” value is -8.27%.

For `Cc1cccc(N2CCN(C(=O)CCSCc3ccccc3F)CC2)c1C`, the “activity change, negative = inhibition” value is -12.4%.
